Compound activity deposited in PubChem by National Center for Advancing Translational Sciences (NCATS).
This is one part of a sample in which hits are shown more often than they occur.
Shiga toxin inh: A qHTS for Small Molecule Inhibitors of Shiga Toxin; Vero cells, Shiga toxin protein synthesis inhibition reporter; inhibition, % at 38.7 µM; 9.2% of 290,000 active; in the data active = inhibition mostly above about 28%, no sharp cut-off; inactive = mostly below about 43%
Giardia FBPA inh: qHTS Assay for Inhibitors of Fructose-1,6-bisphosphate Aldolase from Giardia Lamblia | A8B2U2 | purified Giardia FBPA | Potency, µM (series often up to 59.6 µM), most hits filed as inhibitors | 0.71% of 290,000 active; note: nearly all actives have a fitted effect of over 55% in size
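Giardia FBPA (40 nM reagent) was preincubated 10 min at RT with compound (up to 57.5 uM final), then substrate plus GAPDH/TPI/NAD/arsenate coupling system with diaphorase/resazurin was added; resorufin fluorescence (525/598 nm) was read after 20 min.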
RE007 growth inh: qHTS Assay for Inhibitors of the HIV-1 protein Vpr; 0.21% of 360,000 active; Potency, µM (highest dose often 92.2 µM), most hits filed as inhibitors; S. pombe RE007 Vpr strain, BacTiter-Glo ATP luminescence, 24 h; active = well fitted falling curve with a large enough effect; inconclusive = small, poorly fitted or top-dose-only effect; inactive = no such curve, though single readings can be large or run the other way; note: nearly all actives have a fitted effect of over 50% in size
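Fission yeast strain RE007, carrying one chromosomally integrated HIV-1 vpr copy, was seeded at OD 0.01 in PMG+AL medium with 23 nL pinned compound. After 24 h at 30 °C and 99% humidity, viability was read by BacTiter-Glo luminescence.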
TbPYK inhibitor: qHTS of Trypanosoma Brucei Inhibitors; TbPYK enzyme, Kinase-Glo Plus ATP luminescence, 45 min; Potency, µM (titrated, usually from 76.8 µM), usual class: inhibitors; 0.12% of 410,000 active; AID 624173, 2012; note: nearly all actives have a fitted effect of over 50% in size
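T. brucei PYK with substrate was exposed to pin-transferred compounds across a concentration series, then started with 130 uM ADP (final). After 45 min at room temperature, Kinase-Glo Plus luminescence was read, normalized and curve-fitted.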
LmPK inh: qHTS Assay for Inhibitors of Leishmania Mexicana Pyruvate Kinase (LmPK). 0.37% of 290,000 active. Potency, µM (doses to about 57.5 µM), actives largely listed as inhibitors. AID 1721, 2009. purified LmPK, Kinase-Glo ATP luminescence, 1 h
Target sequence (Q27686 whole entry, looked up): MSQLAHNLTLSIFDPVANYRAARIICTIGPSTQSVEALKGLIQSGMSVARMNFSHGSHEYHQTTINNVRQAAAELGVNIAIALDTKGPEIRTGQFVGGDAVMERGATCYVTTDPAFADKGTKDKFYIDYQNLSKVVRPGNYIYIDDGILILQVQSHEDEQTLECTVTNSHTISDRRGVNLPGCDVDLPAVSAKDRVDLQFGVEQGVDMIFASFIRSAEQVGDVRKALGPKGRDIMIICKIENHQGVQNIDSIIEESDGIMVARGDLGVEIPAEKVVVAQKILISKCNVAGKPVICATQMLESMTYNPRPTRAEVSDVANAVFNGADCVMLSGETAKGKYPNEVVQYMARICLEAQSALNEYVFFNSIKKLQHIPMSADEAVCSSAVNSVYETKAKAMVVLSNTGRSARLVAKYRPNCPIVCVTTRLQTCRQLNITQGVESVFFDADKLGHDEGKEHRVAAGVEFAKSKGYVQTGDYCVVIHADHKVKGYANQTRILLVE
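0.1 nM LmPK, 0.5 mM PEP, 0.1 mM ADP; 50 mM imidazole pH 7.2, 7 mM MgCl2, 50 mM KCl; 1 h RT. Kinase-Glo luminescence readout, normalized to no-enzyme (full inhibition) and uninhibited wells.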
CHX counter: Cycloheximide Counterscreen for Small Molecule Inhibitors of Shiga Toxin. cell reporter, cycloheximide protein synthesis inhibition counterscreen. max response, %. 12% of 300,000 active. AID 2314, 2010; in the data active = max response mostly above about 13%, no sharp cut-off; inactive = mostly below about 14%; note: read at 38.3 µM for the half of the compounds with a filed dose
Hits are given with their value; . = inactive; ? = inconclusive; / = not tested or not shown. Unless noted, calls come from the whole dose curve; as a rule, active = well fitted curve in the direction sought with a large enough effect; inconclusive = small, poorly fitted or top-dose-only effect, or another doubt; inactive = no such curve, though single readings can be large; an effect the other way counts as inactive or inconclusive.

SMILES	Shiga toxin inh	Giardia FBPA inh	RE007 growth inh	TbPYK inhibitor	LmPK inh	CHX counter
COc1ccc(N2CCN(S(=O)(=O)CCNC(=O)c3c(F)cccc3Cl)CC2)cc1	/	/	/	.	/	/
Cc1ccc2oc(-c3ccc(NC(=O)CC(C)C)cc3)nc2c1	143.2	.	.	.	.	34.0
COc1cccc(NC(=O)c2cnc(SCC(=O)N3CCOCC3)n(C)c2=O)c1	/	/	/	.	/	/
CC(/C=N/NC(=O)c1ccccc1F)=C\c1ccccc1	107.1	.	.	.	.	47.1
C#CCNC(=O)C1=C[C@@H](c2ccc(C(F)(F)F)cc2)C[C@@H](OCCCCO)O1	.	.	.	.	.	.
COC(=O)c1ccc(OCC(=O)c2ccccc2)cc1	67	.	.	.	?	46
COc1cccc(/C=N/NC(=S)Nc2cccc(C(=O)O)c2)c1	95	?	.	.	.	36
CC(C)c1ccc2oc3nc(N)c(C(=O)O)cc3c(=O)c2c1	.	?	/	?	7.1µM	.
CC(C)(C)c1ccc(C(=O)NC2=NC(c3cccc(F)c3)CC(=O)N2)cc1 (centres undefined)	/	/	/	.	/	/
O=C(Cc1c(F)cccc1Cl)OCN1C(=O)c2ccccc2C1=O	.	.	.	.	.	.
COc1ccc(NC(=O)c2oc3ccccc3c2NC(=O)C2CCCCC2)c(OC)c1	/	/	/	.	/	/
CN[C@@H]1[C@H](O[C@@H]2O[C@H](C)[C@@](O)(CO)[C@H]2O[C@H]2[C@H](O)[C@H](O)[C@H](N=C(N)N)[C@@H](O)[C@@H]2N=C(N)N)O[C@@H](CO)[C@H](O)[C@H]1O	.	.	/	/	/	.
COc1ccc(Cc2nnc(NC(=O)c3cccs3)s2)cc1	.	.	.	.	.	.
O=c1cc(-c2ccccc2)n(S(=O)(=O)c2ccccc2)o1	.	.	.	.	.	16
Cc1ccc(S(=O)(=O)NCCC2(C(C)C)CCOC(C)(C)C2)cc1 (centres undefined)	.	.	.	.	.	.
CC(=O)c1ccc(NC(=O)c2noc3c2CCC3)cc1	64	.	.	.	.	.
NNC(=O)c1ccc(COc2ccc3c(c2)CCC3)cc1	.	.	.	.	.	.
COc1ccccc1NC(=O)c1ccc(N)cc1	59.6	.	.	.	.	15.6
O=C(Nc1cccc(-c2nc3ncccc3o2)c1)c1sc2cc(Cl)ccc2c1Cl	44	.	.	.	.	.
COc1ccc(CCc2ccc3cc(OC)ccc3n2)cc1	/	/	.	.	/	/
O=C1C=C(N2CC2)c2ccccc2C1=O	/	/	.	.	/	/
COc1ccccc1NC(=O)COc1ccccc1	.	.	.	.	.	17
Cc1cc(C)nc(NC(=S)Nc2cccc(F)c2)c1	.	.	.	.	.	.
CNc1nc(-c2ccccc2C)nc2ccccc12	/	.	/	/	/	/
Nc1ccc(C(=O)N/N=C/c2ccccc2)cc1	108	/	.	.	.	41
SMILES	Shiga toxin inh	Giardia FBPA inh	RE007 growth inh	TbPYK inhibitor	LmPK inh	CHX counter
CN1CCCN(C(=O)/C=C/c2ccc(F)cc2)CC1	.	.	.	.	.	16
CCN(CC)CCCC(C)Nc1nc(C)cc(Nc2ccc3nc(C)cc(N)c3c2)n1 (centres undefined)	/	.	/	.	/	/
COc1ccc(NC(=O)CNS(=O)(=O)c2ccc(Cl)cc2)cc1	.	.	.	.	.	16
COc1ccc(-c2oc3cc(OC(C)=O)cc(OC(C)=O)c3c(=O)c2OC)cc1	/	/	.	.	/	/
CSc1ncc(-c2ccc(Cl)cc2)[nH]1	76	.	.	.	.	45
Cc1ccc(NCc2ccncc2)c(Br)c1	33	?	.	.	.	.
CCCN1CCN(C(=O)c2cc(COc3ccc(F)cc3F)on2)CC1	.	.	.	.	.	.
CCn1cnc2cc(NCc3cccc(OC)c3O)ccc21	112	.	.	.	.	44
Cc1occc1C(=O)Nc1cccc2ccccc12	67	.	?	.	25µM	56
COC(=O)C1=C[C@@H](C(=O)OC)C2C3=C(C(=O)[C@]2(C)NC(=O)c2ccccc2)[C@H](C)n2c(=O)n(-c4ccccc4)c(=O)n2[C@@H]3C1 (some centres undefined)	.	.	/	/	/	.
O=C(NCCc1c[nH]c2ccccc12)[C@H]1C[C@@H]1[C@H](NP(=O)(c1ccccc1)c1ccccc1)c1ccccc1	/	.	/	/	/	/
Cc1cc(OCC(=O)Nc2sc3c(c2C(N)=O)CCCC3)ccc1C(C)C	/	/	/	.	/	/
COc1ccc(C(=O)Oc2cccc(/C=N/NC(N)=S)c2)cc1	51	.	.	.	.	16
